# B1: unnamed (peptide)
# chain: ISNFVPPNLPMRRFK
# What was measured:
# Experiment in all cases: SPOT peptide array binding signal intensity (averaged, normalized) (arbitrary units (background-subtracted, floor 0; scale differs between SH3 domains)); higher = stronger binding of the SH3 domain to the peptide
# AgAbp1 = target: AgAbp1
# Description: (§1)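 GST-tagged SH3 domains from S. cerevisiae (Sc), A. gossypii (Ag), C. albicans (Ca) and S. pombe (Sp) were incubated at 10 ug/ml overnight at 4 C on cellulose SPOT membranes carrying 292 synthetic 15-mer peptides mined from the S. cerevisiae proteome (cysteines replaced by serines). Binding was detected with anti-GST antibody, HRP secondary and chemiluminescence, quantified with Genespotter, and reported as normalized spot intensities averaged over biological replicates.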
# AgBbc1 = target: AgBbc1
# Description: as §1
# AgBem1-D1 = target: AgBem1-D1
# Description: as §1
# AgBzz1-D1 = target: AgBzz1-D1
# Description: as §1
# AgBzz1-D2 = target: AgBzz1-D2
# Description: as §1
# AgCyk3 = target: AgCyk3
# Description: as §1
# AgFus1 = target: AgFus1
# Description: as §1
# AgHof1 = target: AgHof1
# Description: as §1
# AgHse1 = target: AgHse1
# Description: as §1
# AgLsb1 = target: AgLsb1
# Description: as §1
# AgLsb4 = target: AgLsb4
# Description: as §1
# AgMyo5 = target: AgMyo5
# Description: as §1
# AgNbp2 = target: AgNbp2
# Description: as §1
# AgRvs167 = target: AgRvs167
# Description: as §1
# AgSho1 = target: AgSho1
# Description: as §1
# AgSla1-D1-D2 = target: AgSla1-D1-D2
# Description: as §1
# AgSla1-D3 = target: AgSla1-D3
# Description: as §1
# CaAbp1-D1 = target: CaAbp1-D1
# Description: as §1
# CaAbp1-D2 = target: CaAbp1-D2
# Description: as §1
# CaBbc1 = target: CaBbc1
# Description: as §1
# CaBem1-D1 = target: CaBem1-D1
# Description: as §1
# CaBzz1-D1 = target: CaBzz1-D1
# Description: as §1
# CaBzz1-D2 = target: CaBzz1-D2
# Description: as §1
# CaCyk3 = target: CaCyk3
# Description: as §1
# CaFus1 = target: CaFus1
# Description: as §1
# CaHof1 = target: CaHof1
# Description: as §1
# CaHse1 = target: CaHse1
# Description: as §1
# CaLsb1 = target: CaLsb1
# Description: as §1
# CaLsb4 = target: CaLsb4
# Description: as §1
# CaMyo5 = target: CaMyo5
# Description: as §1
# CaNbp2 = target: CaNbp2
# Description: as §1
# CaRvs167 = target: CaRvs167
# Description: as §1
# CaRvs167-3 = target: CaRvs167-3
# Description: as §1
# CaSho1 = target: CaSho1
# Description: as §1
# CaSla1-D1-D2 = target: CaSla1-D1-D2
# Description: as §1
# CaSla1-D3 = target: CaSla1-D3
# Description: as §1
# ScAbp1 = target: ScAbp1
# Description: as §1
# ScBbc1 = target: ScBbc1
# Description: as §1
# ScBem1-D1 = target: ScBem1-D1
# Description: as §1
# ScBzz1-D1 = target: ScBzz1-D1
# Description: as §1
# ScBzz1-D2 = target: ScBzz1-D2
# Description: as §1
# ScCyk3 = target: ScCyk3
# Description: as §1
# ScFus1 = target: ScFus1
# Description: as §1
# ScHof1 = target: ScHof1
# Description: as §1
# ScHse1 = target: ScHse1
# Description: as §1
# ScLsb1 = target: ScLsb1
# Description: as §1
# ScLsb2 = target: ScLsb2
# Description: as §1
# ScLsb3 = target: ScLsb3
# Description: as §1
# ScLsb4 = target: ScLsb4
# Description: as §1
# ScMyo3 = target: ScMyo3
# Description: as §1
# ScMyo5 = target: ScMyo5
# Description: as §1
# ScNbp2 = target: ScNbp2
# Description: as §1
# ScPex13 = target: ScPex13
# Description: as §1
# ScRvs167 = target: ScRvs167
# Description: as §1
# ScSho1 = target: ScSho1
# Description: as §1
# ScSla1-D1-D2 = target: ScSla1-D1-D2
# Description: as §1
# ScSla1-D3 = target: ScSla1-D3
# Description: as §1
# SpAbp1-D1 = target: SpAbp1-D1
# Description: as §1
# SpBbc1 = target: SpBbc1
# Description: as §1
# SpBzz1-D1 = target: SpBzz1-D1
# Description: as §1
binder,measurement,setting,value
B1,SPOT peptide array binding signal intensity,AgAbp1,31.5
same,SPOT peptide array binding signal intensity,AgBbc1,182
same,SPOT peptide array binding signal intensity,AgBem1-D1,124
same,SPOT peptide array binding signal intensity,AgBzz1-D1,90
same,SPOT peptide array binding signal intensity,AgBzz1-D2,70.5
same,SPOT peptide array binding signal intensity,AgCyk3,1
same,SPOT peptide array binding signal intensity,AgFus1,23
same,SPOT peptide array binding signal intensity,AgHof1,186
same,SPOT peptide array binding signal intensity,AgHse1,49
same,SPOT peptide array binding signal intensity,AgLsb1,136
same,SPOT peptide array binding signal intensity,AgLsb4,3890
same,SPOT peptide array binding signal intensity,AgMyo5,≤ 0
same,SPOT peptide array binding signal intensity,AgNbp2,64
same,SPOT peptide array binding signal intensity,AgRvs167,256
same,SPOT peptide array binding signal intensity,AgSho1,20.5
same,SPOT peptide array binding signal intensity,AgSla1-D1-D2,2.5
same,SPOT peptide array binding signal intensity,AgSla1-D3,3
same,SPOT peptide array binding signal intensity,CaAbp1-D1,40
same,SPOT peptide array binding signal intensity,CaAbp1-D2,9
same,SPOT peptide array binding signal intensity,CaBbc1,902
same,SPOT peptide array binding signal intensity,CaBem1-D1,21
same,SPOT peptide array binding signal intensity,CaBzz1-D1,370
same,SPOT peptide array binding signal intensity,CaBzz1-D2,297
same,SPOT peptide array binding signal intensity,CaCyk3,47
same,SPOT peptide array binding signal intensity,CaFus1,152
same,SPOT peptide array binding signal intensity,CaHof1,5
same,SPOT peptide array binding signal intensity,CaHse1,72
same,SPOT peptide array binding signal intensity,CaLsb1,10.2
same,SPOT peptide array binding signal intensity,CaLsb4,5880
same,SPOT peptide array binding signal intensity,CaMyo5,28.5
same,SPOT peptide array binding signal intensity,CaNbp2,103
same,SPOT peptide array binding signal intensity,CaRvs167,571
same,SPOT peptide array binding signal intensity,CaRvs167-3,6.25
same,SPOT peptide array binding signal intensity,CaSho1,49.5
same,SPOT peptide array binding signal intensity,CaSla1-D1-D2,1000
same,SPOT peptide array binding signal intensity,CaSla1-D3,250
same,SPOT peptide array binding signal intensity,ScAbp1,44
same,SPOT peptide array binding signal intensity,ScBbc1,130
same,SPOT peptide array binding signal intensity,ScBem1-D1,13
same,SPOT peptide array binding signal intensity,ScBzz1-D1,29.5
same,SPOT peptide array binding signal intensity,ScBzz1-D2,63
same,SPOT peptide array binding signal intensity,ScCyk3,5.5
same,SPOT peptide array binding signal intensity,ScFus1,17
same,SPOT peptide array binding signal intensity,ScHof1,8.75
same,SPOT peptide array binding signal intensity,ScHse1,122
same,SPOT peptide array binding signal intensity,ScLsb1,393
same,SPOT peptide array binding signal intensity,ScLsb2,372
same,SPOT peptide array binding signal intensity,ScLsb3,7910
same,SPOT peptide array binding signal intensity,ScLsb4,2470
same,SPOT peptide array binding signal intensity,ScMyo3,17.2
same,SPOT peptide array binding signal intensity,ScMyo5,1.5
same,SPOT peptide array binding signal intensity,ScNbp2,198
same,SPOT peptide array binding signal intensity,ScPex13,1760
same,SPOT peptide array binding signal intensity,ScRvs167,1610
same,SPOT peptide array binding signal intensity,ScSho1,85.5
same,SPOT peptide array binding signal intensity,ScSla1-D1-D2,367
same,SPOT peptide array binding signal intensity,ScSla1-D3,184
same,SPOT peptide array binding signal intensity,SpAbp1-D1,26
same,SPOT peptide array binding signal intensity,SpBbc1,36.5
same,SPOT peptide array binding signal intensity,SpBzz1-D1,748
